DUSP3 inh: inhibitors of human VHR1 phosphatase (DUSP3); AID 1654; 290,000 compounds, 0.52% hits; P51452; inhibition, % at 13.3 µM; recombinant VHR phosphatase, pNPP absorbance; in the data active = inhibition above about 50%
Target sequence (P51452 whole entry, looked up): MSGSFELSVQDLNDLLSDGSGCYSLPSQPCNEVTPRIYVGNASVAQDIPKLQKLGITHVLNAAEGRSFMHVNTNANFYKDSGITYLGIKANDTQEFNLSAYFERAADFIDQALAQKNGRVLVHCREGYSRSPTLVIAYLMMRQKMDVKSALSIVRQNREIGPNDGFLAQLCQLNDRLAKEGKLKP
Mtb betalactam: beta-lactam sensitization of Mtb H37Rv; M. tuberculosis H37Rv growth with meropenem, percent inhibition; inhibition, % at 25 µM; 330,000 compounds, 0.27% hits; AID 434955; call rule not given here;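 note: growth measured after seven days incubation then overnight dye step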
Mtb hypoxia rep: Mtb hypoxia fluorescent reporter inhibition; M. tuberculosis hypoxia-regulated fluorescent reporter, fluorescence; fluorescence inhibition, % (no concentration beside the values); 300,000 compounds, 0.1% hits; AID 1159583; in the data active = fluorescence inhibition mostly above about 23%, no sharp cut-off; inactive = mostly below about 17%
Mtb FBA inh: Mtb fructose-bisphosphate aldolase inhibition; purified M. tuberculosis FBA, fluorescence read-out; inhibition, % at 1 µM; 360,000 compounds, 2.3% hits; in the data active = inhibition above about 27%
Target sequence (P9WQA3 whole entry, looked up): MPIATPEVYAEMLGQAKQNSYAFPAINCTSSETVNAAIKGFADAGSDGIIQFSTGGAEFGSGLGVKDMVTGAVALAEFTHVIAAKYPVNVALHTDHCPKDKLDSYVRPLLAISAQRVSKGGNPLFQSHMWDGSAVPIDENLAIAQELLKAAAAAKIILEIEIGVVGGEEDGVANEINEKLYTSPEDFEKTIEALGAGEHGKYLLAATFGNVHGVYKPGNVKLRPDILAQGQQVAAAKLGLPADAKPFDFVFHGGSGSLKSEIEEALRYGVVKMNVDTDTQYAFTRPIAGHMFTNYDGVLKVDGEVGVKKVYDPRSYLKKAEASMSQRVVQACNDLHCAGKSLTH
GDH-TPI inh: GDH-TPI coupled enzyme inhibition counter-screen; 360,000 compounds, 1.2% hits; GDH-TPI coupled enzyme counterscreen, NADH absorbance; AID 588335; inhibition, % at 4.8 µM; in the data active = inhibition above about 30%
Each line names hits and unclear results; the compound was inactive in the other large screens. An excerpt weighted towards active compounds, which were near 3.6% of everything screened.

CC1Oc2ccccc2C=C1/C=N\NC(=O)c1cccnc1 (configuration not stated)	GDH-TPI inh 48 (no result: Mtb hypoxia rep)
O=C1N/C(=N\S(=O)(=O)Cc2ccccc2)S/C1=C/c1cc([N+](=O)[O-])ccc1O	GDH-TPI inh 39
O=c1[nH]ncc(N/N=C\c2cccnc2)c1Cl	GDH-TPI inh 43 (no result: Mtb hypoxia rep)
CCOC(=O)/C(C#N)=C1/C=CN(C)C(C)=N1	GDH-TPI inh 67
O=C(CC1CC=CCC(NC(=O)OCC2c3ccccc3-c3ccccc32)C(=O)OC(c2ccccc2)CNC1=O)NC(CO)Cc1ccccc1 (configuration not stated)	none (no result: DUSP3 inh, Mtb betalactam, Mtb FBA inh, GDH-TPI inh)
CSc1ncccc1C(=O)NCC1CCCCC1	DUSP3 inh 51.3
NC(=NOC(=O)Cc1ccccc1[N+](=O)[O-])c1ccncc1	none (no result: DUSP3 inh, Mtb betalactam, Mtb FBA inh, GDH-TPI inh)
Brc1ccc(-c2cn3ccccc3n2)s1	none (no result: Mtb hypoxia rep)
Nc1nc(NCCO)nc(NCC2CCCO2)c1[N+](=O)[O-] (configuration not stated)	GDH-TPI inh 37.4
O=c1[nH]ncc(N/N=C\c2ccncc2)c1Cl	GDH-TPI inh 44 (no result: Mtb hypoxia rep)
CCCCCC(O)c1cc2ccccc2c(=O)o1 (configuration not stated)	none (no result: DUSP3 inh, Mtb betalactam, Mtb FBA inh, GDH-TPI inh)
CC(=O)N1c2ccccc2NC2=C(C(=O)CCC2)C1c1ccco1 (configuration not stated)	none
Cc1ccc(-n2c(=O)c(C#N)cc3c(=O)n4ccccc4nc32)cc1	Mtb FBA inh 148.6
COC(=O)C1=C(C)NC(=O)CC1c1cccc(Cl)c1Cl (configuration not stated)	none
COc1cc(/C=C2/S/C(=N/S(=O)(=O)c3ccccc3)NC2=O)c([N+](=O)[O-])cc1OC	none
CCC(C)Nc1nc(N)c([N+](=O)[O-])c(Nc2ccccc2OC)n1 (configuration not stated)	GDH-TPI inh 39.3 (no result: Mtb hypoxia rep)
CCOc1ccc(C(=O)/C=C/Nc2ccc(S(=O)(=O)Nc3cc(C)nc(C)n3)cc2)cc1	DUSP3 inh 50.0 (no result: Mtb FBA inh, GDH-TPI inh)
COc1ccc(/C=N/Nc2ccccn2)cc1OC	GDH-TPI inh 33.0 (no result: Mtb hypoxia rep)
CCn1c(=NC(=O)c2ccc(N3C(=O)CCC3=O)cc2)sc2c(OC)ccc(OC)c21	GDH-TPI inh 37
NC(=O)c1cc2c(s1)-c1cc(Cl)ccc1SC2	none
CCCCNC(=O)c1cn(CC(C)C)c(=O)c2c1c1ccccc1n2C	none
COc1cc(/C=N/Nc2cc(C)nc(NS(=O)(=O)c3ccc(C)cc3)n2)ccc1O	GDH-TPI inh 54 (no result: Mtb betalactam, Mtb hypoxia rep)
CN(C)C=Nc1cc(=O)[nH]c(=O)n1C	none (no result: DUSP3 inh, Mtb betalactam, Mtb FBA inh, GDH-TPI inh)
Cc1cc(C)cc(Oc2coc3cc(O)ccc3c2=O)c1	none
O=C(O)c1ccc(N/N=C/C=C/c2ccccc2[N+](=O)[O-])cc1	GDH-TPI inh 39 (no result: Mtb hypoxia rep)
CNc1cnc(-c2ccc(O)c(OC)c2)cn1	none (no result: DUSP3 inh, Mtb betalactam, Mtb hypoxia rep)
COc1ccc2[nH]c(C(=O)NCCN3CCCCC3)cc2c1	none (no result: Mtb FBA inh, GDH-TPI inh)
CCOC(=O)c1ccc(-c2ccc(C=NNC(=O)c3cncc(Br)c3)o2)cc1	none (no result: DUSP3 inh, Mtb betalactam, Mtb FBA inh, GDH-TPI inh)
COc1cccc(C=Nc2cccc3c(=O)[nH][nH]c(=O)c23)c1O	none
Nc1nc(NCC2CCCO2)nc(NCC2CCCO2)c1[N+](=O)[O-] (configuration not stated)	none
COc1ccc(C2=NN(c3ccc(C(=O)O)cc3)C(c3ccc(OC)c(OC)c3)C2)cc1 (configuration not stated)	Mtb FBA inh active, GDH-TPI inh 34.9
Cc1ccc(C(=O)OCC(=O)Nc2ccccc2)cc1S(=O)(=O)N1CCCCC1	Mtb hypoxia rep 35 (no result: DUSP3 inh)
COc1ccc(NC(=O)CCC(=O)NN=Cc2cccnc2)cc1	none (no result: DUSP3 inh, Mtb betalactam, Mtb FBA inh, GDH-TPI inh)
CC1CN(c2ncnc3c2oc2ccccc23)CC(C)O1 (configuration not stated)	none
COc1ccc(-c2cc(C(=O)N3CCN(c4ccccc4O)CC3)c3ccccc3n2)cc1	none (no result: DUSP3 inh)
CCOC(=O)c1sc(NC(C)=O)cc1C	none
CC(C)(C)S(=O)(=O)C(C#N)=NNc1ccc(S(C)(=O)=O)cc1	none (no result: DUSP3 inh, Mtb betalactam, Mtb FBA inh, GDH-TPI inh)
COc1cc(C=NNc2cc(C)nc(N)n2)ccc1O	none (no result: DUSP3 inh, Mtb betalactam, Mtb FBA inh, GDH-TPI inh)
Cc1ccc(-n2c3nc(=O)[nH]c(=O)c-3cc3c(C)nn(-c4ccccc4)c32)c(C)c1	Mtb FBA inh active (no result: Mtb hypoxia rep)
C=CCNC(=S)Nc1cccc2ccccc12	none
O=c1cc(C=Cc2ccccc2)oc2c1ccc1ccccc12	none (no result: DUSP3 inh, Mtb betalactam, Mtb FBA inh, GDH-TPI inh)
CC(=NNC(=O)C(=O)Nc1cc(C)ccc1C)c1ccncc1	none (no result: DUSP3 inh, Mtb betalactam, Mtb FBA inh, GDH-TPI inh)
Cc1nn(-c2ccc(N3CCOCC3)nn2)c(C)c1CCC(=O)N1CCN(C)CC1	Mtb hypoxia rep 75
CC1CCCCN1Cc1ccc(-c2nnn(CC(=O)NC3CCCCC3)n2)cc1 (configuration not stated)	GDH-TPI inh 62
COc1ccc(C2C3C(=O)N(C(C)(C)C)C(=O)C3[C@]3(CC(C)C)C(=O)N(c4ccccc4)C(=O)N23)cc1 (some centres not stated)	none (no result: DUSP3 inh, Mtb betalactam, Mtb FBA inh, GDH-TPI inh)
CC(CC(=O)Nc1ccccc1C)=NNC(=O)Cc1csc(N)n1	none (no result: DUSP3 inh, Mtb betalactam, Mtb FBA inh, GDH-TPI inh)
c1ccc(CSc2nnc(-c3cccnc3)o2)cc1	Mtb hypoxia rep 39.7
COc1cc(OC)c(OC)cc1/C=N/NC(=O)c1cc(-c2cccn2C)n[nH]1	GDH-TPI inh 37.6 (no result: Mtb hypoxia rep)
O=C(O)c1cccc(Cn2c(Cl)c(/C=N/NC(=O)c3ccc(O)cc3)sc2=O)c1	GDH-TPI inh 34.4 (no result: Mtb hypoxia rep)
CN(C)CCCOc1ccc(-c2ccc3nncn3c2)cn1	none (no result: DUSP3 inh, Mtb betalactam, Mtb hypoxia rep)
Cc1cc(C)n2cc(CSCc3ccccc3)nc2n1	Mtb FBA inh 159.6
O=S(=O)(Nc1ccc(-c2nc3cccnc3s2)cc1)c1cc(F)ccc1F	Mtb FBA inh active (no result: Mtb hypoxia rep)
Cc1nn(-c2ccccc2)c(Cl)c1C=NNC(=O)c1nn(C)cc1[N+](=O)[O-]	none (no result: DUSP3 inh, Mtb betalactam, Mtb FBA inh, GDH-TPI inh)
CC=CC1=CC(=O)CC(c2ccc(F)cc2)C1 (configuration not stated)	none (no result: DUSP3 inh, Mtb betalactam, Mtb FBA inh, GDH-TPI inh)
Cc1cc(-c2ccccc2)nc(N(C)C)c1S(C)(=O)=O	none
c1ccc(CSC2=NNC(c3ccccn3)S2)cc1 (configuration not stated)	none
Cc1cc(OCC(=O)NCc2ccccn2)c2c(C)c(C)c(=O)oc2c1	Mtb FBA inh 119.8
COc1ccc(-c2nc(CN3CCC(C(=O)N4CCOCC4)CC3)c(C)o2)cc1C	DUSP3 inh 56.8
Cc1cc(C)nc(NS(=O)(=O)c2ccc(N/C=C\C(=O)c3ccc(Cl)cc3)cc2)n1	GDH-TPI inh 31.5
Cc1cccn2c(=O)c3cc(C(=O)NC4CCCC4)n(C)c3nc12	none
COc1ccc(/C=C(/NC(=O)c2cccs2)C(=O)NC(C)(C)C)cc1OC	none
CCOC(=O)c1cc2c(=O)[nH]ccc2nc1C	Mtb FBA inh 119.5
COc1cc(/C=C2\SC(=O)NC2=O)ccc1Oc1ccc([N+](=O)[O-])cn1	GDH-TPI inh 36
CCCN(CCC)CCCNC(=O)c1cc2c(-c3ccc(OC)c(OC)c3)nn(C)c2s1	none
C=C(C)C1CC=C(C)C(=NNC(=O)CNc2ccccc2OC)C1 (configuration not stated)	none (no result: DUSP3 inh, Mtb betalactam, Mtb FBA inh, GDH-TPI inh)

High-throughput results as filed in PubChem.
